From PubChem BioAssay
NOD2-RIPK2 inh: NOD2-RIPK2 binding disruptors in cells, primary screen, fluorescence, CHO cells, BLA complementation | Receptor-interacting serine/threonine-protein kinase 2 (Homo sapiens), O43353 | 360,000 tested, 0.38% active | inhibition, % at 4.98 µM | CCF4 ratio | AID 624267, 2012; in the data active means inhibition above about 21%;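 further: 0% = vehicle only and 100% = reference blocker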
NTR1 agonist: agonists of human NTR1, primary screen, imaging, U2OS cells, beta-arrestin-GFP, high content. NTR1-U2OS beta-arrestin-GFP spot imaging, agonist mode. activation, % at 20 µM. 330,000 tested, 0.17% active. Neurotensin receptor type 1 (Homo sapiens), P30989;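 active means activation at or above 40% of the spot to cytoplasm intensity ratio, with at least 20 cells analyzed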;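 further: 0% = DMSO without peptide and 100% = 100 nM NTR1 peptide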
ABHD5 PLIN5 PPI: ABHD5-PLIN5 interaction inhibitors, primary screen, cell lysate, split luciferase complementation, luminescence. 360,000 tested, 0.78% active. Perilipin-5 (Homo sapiens) + 1-acylglycerol-3-phosphate O-acyltransferase ABHD5 (Homo …. inhibition, % at 4 µM. Split G. princeps luciferase complementation, 4 h;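 active means inhibition above the mean inhibition across every tested compound plus 3 SD, cut at about 22% in these data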;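 further: 0% = DMSO only wells and the 100% control is not disclosed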
TLR4 MyD88 comp: inhibitors of TLR4-MyD88 association in cells, primary screen, cell-based, HeLa CL3-4, BLA complementation, FRET ratio | Toll-like receptor 4 (Homo sapiens) + Myeloid differentiation primary response protein … | HeLa CL3-4 TLR4/MyD88 BLA complementation | inhibition, % at 8.4 µM | 200,000 tested, 0.18% active | AID 861, 2007; in the data active means inhibition above about 25%;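 further: 0% = vehicle and 100% = reference inhibitor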
B2AR ag: beta2AR agonists driving receptor internalization, primary screen, cell-based, FAP fluorogen, flow cytometry. Beta-2 adrenergic receptor (Homo sapiens), P07550. Am2.2-beta2AR cells. response, % (concentration not given with the values). 340,000 tested, 0.43% active. AID 504454, 2011;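 active means response above a set limit, near 3 SD of response in nonfluorescent compounds, cut at about 42% in these data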
Target sequence (P07550 whole entry, looked up): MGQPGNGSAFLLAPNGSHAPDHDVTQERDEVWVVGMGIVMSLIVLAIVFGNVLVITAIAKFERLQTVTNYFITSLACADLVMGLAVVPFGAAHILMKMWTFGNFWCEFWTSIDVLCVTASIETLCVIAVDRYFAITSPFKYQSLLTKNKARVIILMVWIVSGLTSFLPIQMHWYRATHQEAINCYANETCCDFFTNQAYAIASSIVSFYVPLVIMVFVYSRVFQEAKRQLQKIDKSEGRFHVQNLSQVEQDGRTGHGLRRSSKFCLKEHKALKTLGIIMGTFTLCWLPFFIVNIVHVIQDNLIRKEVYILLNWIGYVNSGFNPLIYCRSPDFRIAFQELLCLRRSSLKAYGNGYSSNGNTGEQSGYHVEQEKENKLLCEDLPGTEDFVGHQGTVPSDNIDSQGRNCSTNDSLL
TLR9-MyD88 inh: inhibitors of TLR9-MyD88 association in cells, primary screen, cell-based, CHO, BLA complementation, fluorescence; Toll-like receptor 9 (Homo sapiens) + Myeloid differentiation primary response protein …; CCF4 FRET ratio; inhibition, % at 4.98 µM; 340,000 tested, 0.21% active; AID 504734, 2011;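 active means inhibition above the mean over all tested compounds plus 3 SD, cut at about 21% in these data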;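 further: 0% = DMSO only wells and 100% = clavulanate BLA inhibitor control wells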
TLR4 MyD88 cnf: TLR4-MyD88 association inhibitors, retest, confirmation, cell-based, HeLa CL3-4, BLA complementation, FRET ratio. shares compounds with TLR4 MyD88 comp. CCF4 FRET ratio. inhibition, % at 8.4 µM. 350 tested, 50% active;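 active means mean inhibition across three repeat runs above about 25% carried over from the earlier screen, limit read from the data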;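 further: plate controls were DMSO only for no effect and clavulanic acid blocking BLA at full dose for full effect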
BLA inhibitor ct: beta-lactamase inhibition flagged in TLR4-MyD88 counter-screen; shares compounds with TLR4 MyD88 comp; HeLa BLA reporter, CCF4 FRET ratio; inhibition, % at 8.4 µM; 350 tested, 63% active; AID 1237;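 active means mean inhibition over three repeats above about 26% taken from the earlier screen, limit read from the data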;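 further: HeLa cells stably expressing beta-lactamase reporter as counterscreen for TLR4-MyD88 inhibitors; 0% = DMSO and 100% = clavulanic acid full inhibition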
TLR9-MyD88 conf: TLR9-MyD88 association inhibitors, retest, confirmation, cell-based, CHO, BLA complementation, fluorescence, triplicate; inhibition, % at 4.98 µM; shares compounds with TLR9-MyD88 inh; CCF4 FRET ratio; AID 540250, 2011; 680 tested, 51% active;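 active means mean inhibition across three repeats above about 21% taken from the earlier screen, limit read from the data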;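 further: blue over green emission ratio reports constitutive TLR9 MyD88 association via BLA complementation; 0% = DMSO vehicle wells and 100% = clavulanate BLA inhibitor wells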
BLA counter-1: beta-lactamase reporter inhibitors in CHO cells, artefact control for TLR9-MyD88 binding inhibitor project, cell-based, fluorescence; shares compounds with TLR9-MyD88 inh; CHO-BLA cells, CCF4 FRET ratio, BLA reporter; inhibition, % at 4.98 µM; 680 tested, 7% active;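 active means mean inhibition above a 50% cutoff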;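 further: counterscreen of TLR9-MyD88 hits on CMV-driven BLA in CHO-K1 cells; 0% = DMSO alone and 100% = clavulanate blocking BLA; higher means less blue over green ratio so more BLA blockade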
TLR9 CHO tox: CHO cell viability loss – luminescence, single concentration, cytotoxicity control for TLR9-MyD88 binding inhibitor project | shares compounds with TLR9-MyD88 inh | TLR9-MyD88 CHO cells cytotoxicity | inhibition, % at 4.98 µM | 680 tested, 39% active; in the data active means inhibition above about 11%
NOD2 RIPK2 conf: NOD2-RIPK2 binding disruptors, retest, confirmation, fluorescence, CHO cells, BLA complementation, triplicate | shares compounds with NOD2-RIPK2 inh | CCF4 FRET | inhibition, % at 4.98 µM | 1,200 tested, 70% active;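 active means mean inhibition across replicates above a set limit taken from the earlier primary screen, cut at about 21% in these data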;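 further: 0% = DMSO-only wells and the high end = clavulanate BLA-blocked wells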
BLA counter-2: hits BLA reporter in NOD2-RIPK2 inhibitor counterscreen. shares compounds with NOD2-RIPK2 inh. 1,200 tested, 57% active. CHO BLA reporter, CCF4 FRET ratio. inhibition, % at 4.98 µM;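 active means mean inhibition above the low-control mean inhibition plus three low-control SD, cut at about 11% in these data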;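 further: 0% = DMSO only wells and 100% = clavulanate high control wells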
Active calls of the source: *; . = no result given. This is a sample that favours compounds with a hit; in the whole collection about 1.5% have one here.

SMILES	NOD2-RIPK2 inh	NTR1 agonist	ABHD5 PLIN5 PPI	TLR4 MyD88 comp	B2AR ag	TLR9-MyD88 inh	TLR4 MyD88 cnf	BLA inhibitor ct	TLR9-MyD88 conf	BLA counter-1	TLR9 CHO tox	NOD2 RIPK2 conf	BLA counter-2
C/C(=N\Nc1ccc([N+](=O)[O-])cc1)c1ccc2c(c1)OCO2	23.4*	2.7	5.0	31.9*	-7.5	31.9*	34.7*	60.4*	27.7*	27.0	7.7	19.1	24.9*
Cc1ccc(NC(=O)Cn2c(=O)ccn(Cc3ccccc3)c2=O)cc1S(=O)(=O)N1CCOCC1	-3.5	.	-2.5	.	4.4	1.9	.	.	.	.	.	.	.
Cc1ccnc(N2C(=O)c3cccc4c([N+](=O)[O-])ccc(c34)C2=O)c1	88.0*	1.1	0.0	91.8*	8.1	78.6*	90.2*	112.9*	58.0*	81.7*	93.1*	91.9*	83.2*
O=C(Nc1ccc2c(c1)OCO2)c1cc(C2CCCCN2C(=O)c2ccc(Cl)cc2)on1 (centres undefined)	-2.8	.	-2.1	.	.	.	.	.	.	.	.	.	.
COc1cccc(-c2cc3nc(NCc4ccc(C)cc4C)n(C)c(=O)c3s2)c1	-0.1	.	0.6	.	.	.	.	.	.	.	.	.	.
CCOc1cnn(-c2cc(Oc3ccc(C)cc3)ncn2)c(=O)c1Cl	-9.0	-0.8	5.8	8.0	-16.0	-8.4	.	.	.	.	.	.	.
COCCCn1cc(CN2CC(N3CCN(C4CCN(C)CC4)CC3)CS2(=O)=O)nn1 (centres undefined)	-14.8	.	-0.2	.	.	.	.	.	.	.	.	.	.
C/C(=N\Nc1ccc([N+](=O)[O-])cc1)c1cc2ccccc2o1	56.8*	8.2	5.7	60.1*	-7.1	58.4*	54.1*	86.8*	43.9*	45.8	1.7	66.5*	71.9*
O=C(OCc1ccccc1)N1C=CCC[C@@H]1c1c(Cl)cccc1Br	6.7	.	-9.9	.	.	.	.	.	.	.	.	.	.
O=[N+]([O-])c1c(Nc2ccccc2O)ccc2nonc12	-3.8	0.2	2.3	5.2	-11.8	-5.3	.	.	.	.	.	.	.
CC(=O)C1=NN(c2ccccc2)C(c2ccc3c(c2)OCO3)N1c1ccccc1 (centres undefined)	21.1*	0.1	-10.9	28.0*	3.2	20.1	16.6	35.7*	.	.	.	38.9*	49.0*
COc1cc(/C=C/C(=O)CC(=O)/C=C/c2ccc(O)c(OC)c2)ccc1O	37.0*	8.3	31.5*	32.1*	-70.9	28.4*	20.0	42.7*	30.2*	26.3	7.4	59.2*	61.0*
N#Cc1sc2nc(-c3cccs3)cc(-c3ccc(Cl)cc3)c2c1N	24.1*	12.4	5.2	43.6*	-5.0	30.1*	46.6*	74.7*	46.2*	44.9	2.7	63.8*	65.8*
COc1ccc(C(=O)/C=C/c2ccc3c(c2)OCCO3)cc1	-10.6	1.5	4.1	.	6.0	7.3	.	.	.	.	.	.	.
COc1ccc(CCNC(=O)c2cc3cc(Cl)ccc3nc2N)cc1OC	1.6	.	5.7	.	.	.	.	.	.	.	.	.	.
Cn1nc(C(=O)NNC(=O)c2ccccc2Br)c2ccccc2c1=O	-0.7	0.0	-1.3	.	-3.5	-3.4	.	.	.	.	.	.	.
O=C(Cn1ncc(Cl)c(Cl)c1=O)c1ccc(Cl)cc1	34.0*	.	2.6	28.9*	15.0	31.8*	21.9	8.3	17.7	12.9	71.6*	39.0*	6.5
O=S(=O)(c1ccccc1)n1cc(-c2cccc3nccn23)c2ccccc21	-2.0	.	1.7	.	.	.	.	.	.	.	.	.	.
O=C1c2cccc3c([N+](=O)[O-])ccc(c23)C(=O)N1Cc1cccnc1	78.5*	.	5.6	77.3*	18.7	65.7*	79.0*	104.0*	48.6*	65.6*	71.6*	84.1*	71.4*
Nc1ccc2c3c(cccc13)C(=O)N(c1ccccc1)C2=O	31.2*	.	-5.3	25.2*	-67.2	28.2*	18.0	38.8*	12.8	15.6	3.6	35.7*	42.3*
COc1ccc(-n2cccc2/C=C/[N+](=O)[O-])cc1	-8.1	6.1	12.2	9.1	10.6	9.8	.	.	.	.	.	.	.
CCCCNC(=O)c1nn(-c2ccccc2OC)c(=O)c2ccccc12	26.1*	-0.8	-0.3	25.7*	-14.6	23.8*	19.8	23.2	13.6	18.3	1.2	23.0*	23.7*
Cc1[nH]c2ccccc2c1/C=N/Nc1ccc([N+](=O)[O-])cc1	28.1*	.	17.4	31.0*	-274.8	25.8*	23.9	42.6*	16.9	14.6	3.9	30.4*	42.5*
Cc1cc(C)c(SSc2nnnn2-c2ccccc2)c(C)c1	6.4	.	7.6	.	.	-0.8	.	.	.	.	.	.	.
Cn1c(N)c(C(C[N+](=O)[O-])c2ccccc2Cl)c(=O)n(C)c1=O (centres undefined)	-3.8	0.8	13.4	.	-2.8	-7.2	.	.	.	.	.	.	.
